Screening results: PubChem BioAssay, several laboratories
The list is not random: actives were taken first. Their share in the collection is about 27%.
CYP2C19 inhib: human CYP2C19 inhibition | P33261 | CYP2C19 Supersomes, luciferin-H EGE luminescence, 30 min | inhibition, % at 5 µM | 96,000 tested, 21% active;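 active = CYP2C19 inhibition above a set limit at 5 µM in the primary screen, cut at about 50% in these data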;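 also: plate controls were negative control wells for no effect and 2.5 mM tranylcypromine positive control for full effect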
CYP2C9 act: activators of human CYP2C9. P11712. recombinant CYP2C9, luciferin-H conversion, luminescence; stronger effect = higher value; factor 1 = untreated enzyme, 0 = blocked. activation factor at 5 µM. 96,000 tested, 1.4% active. AID 1024;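 active = activation factor of 2 or more for CYP2C9 at a 5 µM dose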;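 also: 0 = sulfaphenazole-blocked wells and 1 = vehicle-only wells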
Target sequence (P11712 whole entry, looked up): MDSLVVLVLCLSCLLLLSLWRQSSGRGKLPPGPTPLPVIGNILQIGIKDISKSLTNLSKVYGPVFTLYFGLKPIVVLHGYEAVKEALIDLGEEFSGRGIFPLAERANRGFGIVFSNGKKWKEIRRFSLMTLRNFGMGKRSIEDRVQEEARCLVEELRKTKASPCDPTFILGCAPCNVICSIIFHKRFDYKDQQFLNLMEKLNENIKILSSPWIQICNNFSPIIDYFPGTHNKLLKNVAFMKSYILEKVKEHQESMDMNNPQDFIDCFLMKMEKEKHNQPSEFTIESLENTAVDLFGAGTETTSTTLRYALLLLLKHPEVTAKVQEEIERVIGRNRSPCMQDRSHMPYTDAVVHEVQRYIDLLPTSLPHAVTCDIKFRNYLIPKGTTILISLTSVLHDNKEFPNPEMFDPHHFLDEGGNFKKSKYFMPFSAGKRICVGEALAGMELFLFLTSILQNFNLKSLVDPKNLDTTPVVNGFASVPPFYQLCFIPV
CYP2C9 inhib: human CYP2C9 inhibition; P11712; CYP2C9 Supersomes, luciferin-H conversion, luminescence; inhibition, % at 5 µM; 96,000 tested, 20% active; AID 777;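 active = blocking of liver enzyme CYP2C9 beyond about 50% at 5 µM, limit read from the data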
Cav3 T inh: human Cav3.2 channel inhibition, primary screen; 100,000 tested, 4% active; B-score at 10 µM; O95180; Cav3.2-expressing cells, Fluo-4 calcium fluorescence FDSS; stronger effect = lower value; AID 449739;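 active = single-dose well whose peak fluorescence ratio is a statistical outlier from its plate by either plate-standardised score or position-corrected B-score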
CYP2C19 act: cytochrome P450 2C19 (human) activation; recombinant CYP2C19, luciferin-H EGE luminescence; stronger effect = higher value; 0 = fully inhibited enzyme, 1 = untreated enzyme; activation factor at 5 µM; 96,000 tested, under 10 active; AID 1025;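 active = activation factor of at least 2 at 5 µM in the primary screen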;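 also: 0 = wells with 2.5 mM tranylcypromine and 1 = vehicle-only wells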
* = called active by the depositor.

How did O=C1CSC(c2cn(-c3ccccc3)nc2-c2cc3ccccc3oc2=O)N1Cc1ccco1 (stereo not given) do in these assays?
CYP2C19 inhib: 55*; CYP2C9 act: 0.2; CYP2C9 inhib: 76*; CYP2C19 act: 0.4

Results for CCN(CC)C(=O)c1cc2cc(Br)ccc2oc1=O ?
CYP2C19 inhib: 14; CYP2C9 act: 1.7; CYP2C9 inhib: -71; Cav3 T inh: 0.051; CYP2C19 act: 0.9

What do the screens show for `FC(F)(F)c1cccc(NC(=S)Nc2ccc(Cl)cc2Cl)c1`?
CYP2C19 inhib: 23; CYP2C9 act: 1.2; CYP2C9 inhib: -24; Cav3 T inh: -0.13; CYP2C19 act: 0.8

What do the screens show for `CCC(C)(C)n1nnnc1C(c1ccc2ncccc2c1)N1CCN(c2nc3ccccc3s2)CC1` (stereo not given)?
CYP2C19 inhib: 7; CYP2C9 act: 0.1; CYP2C9 inhib: 88*; Cav3 T inh: -3.3; CYP2C19 act: 0.9

How did CCOc1ccc(-c2cc(C(=O)N3CCN(C)CC3)c3ccccc3n2)cc1 do in these assays?
CYP2C19 inhib: -4; CYP2C9 act: 0.8; CYP2C9 inhib: 22; Cav3 T inh: 0.094; CYP2C19 act: 1

Results for Cc1cccc(NC(=O)c2sc(NC(=O)c3ccco3)c(C#N)c2C)c1C ?
CYP2C19 inhib: 21; CYP2C9 act: 0.9; CYP2C9 inhib: 13; Cav3 T inh: 0.041; CYP2C19 act: 0.8

Results for O=C(CSCc1ccccc1)N1CCN(C(=O)c2ccco2)CC1 ?
Cav3 T inh: 1.8

What do the screens show for `CCC(C)(C)C(=O)Nc1ncc(S(=O)(=O)c2ccc([N+](=O)[O-])cc2)s1`?
CYP2C19 inhib: 27; CYP2C9 act: 0.7; CYP2C9 inhib: 26; Cav3 T inh: -5.2*; CYP2C19 act: 0.7

Results for O=C(NCC1CCCO1)c1ccc2c(c1)N(Cc1ccccc1)C(=O)CS2=O (stereo not given) ?
CYP2C19 inhib: 18; CYP2C9 act: 0.7; CYP2C9 inhib: 28; Cav3 T inh: -0.31; CYP2C19 act: 0.8

Results for C=CCn1c(NC(=O)c2ccccc2Cl)c(C#N)c2nc3ccccc3nc21 ?
CYP2C19 inhib: -19; CYP2C9 act: 1; CYP2C9 inhib: 0; Cav3 T inh: -7*; CYP2C19 act: 1.2

How did Cc1cc(-c2csc(N)n2)c(C)n1CCc1ccccc1 do in these assays?
CYP2C19 inhib: 84*; CYP2C9 act: 0.3; CYP2C9 inhib: 66*; Cav3 T inh: -2.9; CYP2C19 act: 0.2

What do the screens show for `COc1ccccc1-c1nnc2sc(C3CCCCC3)nn12`?
CYP2C19 inhib: 39; CYP2C9 act: 0.7; CYP2C9 inhib: 29; Cav3 T inh: -3; CYP2C19 act: 0.6

Results for O=C(Nc1nccs1)c1cc(S(=O)(=O)N2CCCCC2)ccc1Cl ?
CYP2C19 inhib: 2; CYP2C9 act: 1.1; CYP2C9 inhib: -11; Cav3 T inh: -0.14; CYP2C19 act: 1

What do the screens show for `COC(=O)C1=C[C@@H](C(=O)OC)[C@@H]2C3=C(C(=O)[C@@]2(C)NC(=O)c2ccccc2)[C@H](c2ccccc2)[C@@H]2C(=O)NC(=O)[C@@H]2[C@@H]3C1`?
Cav3 T inh: 0.91

What do the screens show for `Cc1ccc(OCC(=O)n2cnnc2N)c(C)c1`?
CYP2C19 inhib: -5; CYP2C9 act: 1.1; CYP2C9 inhib: -10; Cav3 T inh: 1.1; CYP2C19 act: 1

What do the screens show for `O=C(Nc1nc(=S)ss1)c1ccc(Cl)cc1Cl`?
CYP2C19 inhib: 24; CYP2C9 act: 0.1; CYP2C9 inhib: 94*; Cav3 T inh: -11*; CYP2C19 act: 0.8

Results for CCC(=O)N1CCN(c2ccccc2NC(=O)c2ccc(OC)c(Cl)c2)CC1 ?
CYP2C19 inhib: 74*; CYP2C9 act: 0.2; CYP2C9 inhib: 82*; Cav3 T inh: 0.35; CYP2C19 act: 0.3

How did CC(=O)Nc1ccc(S(=O)(=O)NCCSc2ccccn2)cc1 do in these assays?
CYP2C19 inhib: 20; CYP2C9 act: 0.8; CYP2C9 inhib: 22; Cav3 T inh: 0.23; CYP2C19 act: 0.8

What do the screens show for `O=C(Cc1c(F)c(F)c(F)c(F)c1F)OC12CC3CC(C1)C(=O)C(C3)C2`?
CYP2C19 inhib: 72*; CYP2C9 act: 1; CYP2C9 inhib: -1; Cav3 T inh: -1.6; CYP2C19 act: 0.3

How did O=S(=O)(NCc1csc(-c2cccnc2)n1)c1ccc2c(c1)OCCO2 do in these assays?
CYP2C19 inhib: 57*; CYP2C9 act: 0.8; CYP2C9 inhib: 22; Cav3 T inh: -0.15; CYP2C19 act: 0.4

What do the screens show for `COc1ccc(N2CC(C(=O)NCCc3ccc(OC)c(OC)c3)CC2=O)cc1` (stereo not given)?
CYP2C19 inhib: -3; CYP2C9 act: 1; CYP2C9 inhib: 2; CYP2C19 act: 1

Results for Cc1nnsc1SC(C)C(=O)O (stereo not given) ?
CYP2C19 inhib: -1; CYP2C9 act: 1; CYP2C9 inhib: -1; Cav3 T inh: 0.082; CYP2C19 act: 1

How did Cn1c(=O)oc2cc(S(=O)(=O)NCc3ccccc3)ccc21 do in these assays?
CYP2C19 inhib: 59*; CYP2C9 act: 1.7; CYP2C9 inhib: -68; Cav3 T inh: -1.9; CYP2C19 act: 0.4

What do the screens show for `CCOC(=O)c1c(NC(=O)Cc2cccs2)sc(C(=O)NC2CCCCC2)c1C`?
CYP2C19 inhib: 33; CYP2C9 act: 0.3; CYP2C9 inhib: 71*; Cav3 T inh: 0.055; CYP2C19 act: 0.7

How did NS(=O)(=O)c1ccc(CCNC(=O)C2Cc3ccccc3CN2C(=O)c2ccco2)cc1 (stereo not given) do in these assays?
CYP2C19 inhib: 14; CYP2C9 act: 0.8; CYP2C9 inhib: 23; Cav3 T inh: 0.22; CYP2C19 act: 0.9

How did CN(C)P(=NC(=O)COc1ccc(Cl)cc1Cl)(N(C)C)N(C)C do in these assays?
CYP2C19 inhib: 92*; CYP2C9 act: 1; CYP2C9 inhib: 3; Cav3 T inh: -0.67; CYP2C19 act: 0.1

How did COc1ccccc1C(OC(=O)c1cccs1)C(=O)NCC1CCCO1 (stereo not given) do in these assays?
CYP2C19 inhib: 42; CYP2C9 act: 0.8; CYP2C9 inhib: 20; Cav3 T inh: -0.11; CYP2C19 act: 0.6

How did Cc1ccc(-c2nnn(CC(=O)N(CC(=O)NC3CCCC3)c3cnc4ccccc4c3)n2)o1 do in these assays?
CYP2C19 inhib: 44; CYP2C9 act: 0.2; CYP2C9 inhib: 77*; Cav3 T inh: -2.9; CYP2C19 act: 0.6

How did COc1ccc(-c2coc3cc4oc(=O)cc(C)c4cc23)cc1F do in these assays?
CYP2C19 inhib: 58*; CYP2C9 act: 0.9; CYP2C9 inhib: 11; Cav3 T inh: -0.96; CYP2C19 act: 0.4

What do the screens show for `COc1cccc(C2/C(=C(\O)c3c(C)nc4c(C)cccn34)C(=O)C(=O)N2CCCN(C)C)c1` (stereo not given)?
CYP2C19 inhib: 5; CYP2C9 act: 1.1; CYP2C9 inhib: -6; CYP2C19 act: 0.9

Results for O=C(Nc1ccccc1)NC1(C(=O)NCc2ccco2)CCCCC1 ?
CYP2C19 inhib: 15; CYP2C9 act: 0.6; CYP2C9 inhib: 40; CYP2C19 act: 0.9

How did CCOC(=O)Nc1sc(C)nc1-c1ccccc1 do in these assays?
CYP2C19 inhib: 61*; CYP2C9 act: 0.8; CYP2C9 inhib: 18; Cav3 T inh: -0.098; CYP2C19 act: 0.4
